Source: PubChem BioAssay
Many of the other results were omitted from the sample, so hits are more common in it than they were.
Cycloheximide cs: affects cycloheximide protein synthesis inhibition readout, counter-screen; cell reporter, cycloheximide protein synthesis inhibition counterscreen; max response, %; 300,000 compounds, 12% hits; in the data active means max response mostly above about 13%, no sharp cut-off; inactive means mostly below about 14%; further: read at 38.3 µM for the half of the compounds with a filed dose
Shiga inhibitor: inhibitors of Shiga toxin in Vero cells; Vero cells, Shiga toxin protein synthesis inhibition reporter; inhibition, % at 38.7 µM; 290,000 compounds, 9.2% hits; AID 2315; in the data active means inhibition mostly above about 28%, no sharp cut-off; inactive means mostly below about 43%
TbPYK inhibitor: T. brucei pyruvate kinase inhibition | TbPYK enzyme, Kinase-Glo Plus ATP luminescence, 45 min | Potency, µM (top dose mostly 76.8 µM), usual class: inhibitors | 410,000 compounds, 0.12% hits; further: nearly all actives have a fitted effect of over 50% in size
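T. brucei PYK with substrate was exposed to pin-transferred compounds across a concentration series, then started with 130 uM ADP (final). After 45 min at room temperature, Kinase-Glo Plus luminescence was read, normalized and curve-fitted.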
RE007 growth inh: less growth of the S. pombe RE007 Vpr strain. Potency, µM (series often up to 92.2 µM), hits mostly inhibitors. 360,000 compounds, 0.21% hits. S. pombe RE007 Vpr strain, BacTiter-Glo ATP luminescence, 24 h; active means well fitted falling curve with a large enough effect; inconclusive means small, poorly fitted or top-dose-only effect; inactive means no such curve, though single readings can be large or run the other way; further: nearly all actives have a fitted effect of over 50% in size
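Fission yeast strain RE007, carrying one chromosomally integrated HIV-1 vpr copy, was seeded at OD 0.01 in PMG+AL medium with 23 nL pinned compound. After 24 h at 30 °C and 99% humidity, viability was read by BacTiter-Glo luminescence.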
LmPK inhibitor: blocks Leishmania mexicana pyruvate kinase activity. 290,000 compounds, 0.37% hits. Potency, µM (top dose mostly 57.5 µM), hits mostly inhibitors. AID 1721. purified LmPK, Kinase-Glo ATP luminescence, 1 h
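qHTS format; LmPK 0.1 nM; substrates PEP 0.5 mM and ADP 0.1 mM. One-hour room-temperature incubation, then coupled luciferase luminescence; 0.5 nM enzyme wells mark activation.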
FBPA Giardia inh: blocks Giardia fructose-bisphosphate aldolase activity; A8B2U2; Potency, µM (series often up to 59.6 µM), most hits filed as inhibitors; 290,000 compounds, 0.71% hits; purified Giardia FBPA; further: nearly all actives have a fitted effect of over 55% in size
Target sequence (A8B2U2 whole entry, looked up): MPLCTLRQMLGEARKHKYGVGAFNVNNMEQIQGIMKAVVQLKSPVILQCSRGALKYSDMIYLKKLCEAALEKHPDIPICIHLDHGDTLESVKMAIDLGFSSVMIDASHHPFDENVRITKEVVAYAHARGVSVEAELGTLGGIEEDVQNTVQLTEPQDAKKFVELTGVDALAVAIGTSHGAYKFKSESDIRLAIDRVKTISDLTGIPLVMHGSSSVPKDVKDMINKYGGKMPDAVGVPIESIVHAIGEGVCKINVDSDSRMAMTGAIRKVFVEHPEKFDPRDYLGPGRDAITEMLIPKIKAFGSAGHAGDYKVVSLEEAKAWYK
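40 nM FBPA preincubated 10 min at RT with compound (up to 57.5 uM final), then substrate plus GAPDH/TPI/NAD/arsenate coupling and diaphorase/resazurin added. Fluorescence read after 20 min at RT, 525/598 nm.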
Hits are given with their value. Unless noted, the call rests on the fitted dose curve; in most records, active means well fitted curve in the direction sought with a large enough effect; inconclusive means small, poorly fitted or top-dose-only effect, or another doubt; inactive means no such curve, though single readings can be large; an effect the other way counts as inactive or inconclusive.

How did Cc1ccc(C(=O)NCCc2ccncc2)cc1 do in these assays?
Cycloheximide cs: 27; Shiga inhibitor: 42; TbPYK inhibitor: inactive; RE007 growth inh: inactive; LmPK inhibitor: inactive; FBPA Giardia inh: inactive

What do the screens show for `COc1ccc(Nc2cc(Nc3ccccc3)ncn2)cc1`?
Cycloheximide cs: 31; Shiga inhibitor: 49; TbPYK inhibitor: inactive; RE007 growth inh: inactive; LmPK inhibitor: inactive; FBPA Giardia inh: inactive

What do the screens show for `Fc1ccccc1/C=N/N1CCN(Cc2ccccc2Cl)CC1`?
Cycloheximide cs: 19; TbPYK inhibitor: inactive; RE007 growth inh: inactive; LmPK inhibitor: inactive; FBPA Giardia inh: inconclusive

Results for CCc1cccc(N2C(=O)CSC23C(=O)Nc2ccccc23)c1 (stereo unspecified) ?
TbPYK inhibitor: inactive

What do the screens show for `Cc1csc(NC(=O)CS(=O)(=O)c2ccccc2)n1`?
Cycloheximide cs: 27.6; Shiga inhibitor: 48.1; TbPYK inhibitor: inactive; RE007 growth inh: inactive; LmPK inhibitor: inactive; FBPA Giardia inh: inactive

What do the screens show for `COc1cnn(-c2ccccc2)c(=O)c1SCc1ccc(Cl)cc1Cl`?
Cycloheximide cs: inactive; Shiga inhibitor: inactive; TbPYK inhibitor: inactive; RE007 growth inh: inactive; LmPK inhibitor: inactive; FBPA Giardia inh: inactive

How did COc1ccc(-c2noc(-c3ccc(Cl)cc3[N+](=O)[O-])n2)cc1OC do in these assays?
Cycloheximide cs: 16.3; Shiga inhibitor: inactive; TbPYK inhibitor: inactive; LmPK inhibitor: inactive; FBPA Giardia inh: inactive

Results for Cc1ccc(C(CC(=O)c2ccco2)SCCO)cc1 (stereo unspecified) ?
Cycloheximide cs: 38; Shiga inhibitor: 72; TbPYK inhibitor: inactive; RE007 growth inh: inconclusive; LmPK inhibitor: inactive; FBPA Giardia inh: inactive

How did CNC(=O)C1CCC(Cn2c(=O)c3sccc3n(CC(=O)NCc3ccc(C)cc3)c2=O)CC1 (stereo unspecified) do in these assays?
TbPYK inhibitor: inactive

Results for O=C1NC(Cc2c[nH]c3ccccc23)C(=O)N1Cc1ccccc1 (stereo unspecified) ?
Cycloheximide cs: inactive; Shiga inhibitor: inactive; TbPYK inhibitor: inactive; RE007 growth inh: inactive; LmPK inhibitor: inactive

Results for Cc1nc(NCc2ccccc2)c2nc(-c3ccccc3)n(CC3CCN(C)CC3)c2n1 ?
FBPA Giardia inh: inactive

How did CCCNC(=O)CN1C(=O)CSc2ccc(S(=O)(=O)N3CCC(C)CC3)cc21 do in these assays?
TbPYK inhibitor: inactive

Results for Nc1ccc2c(c1)COc1ccccc1O2 ?
Cycloheximide cs: 16; Shiga inhibitor: 88; TbPYK inhibitor: inactive; RE007 growth inh: inactive; LmPK inhibitor: inactive; FBPA Giardia inh: inactive

What do the screens show for `CN(C)CCCN(C(=O)c1ccc2c(c1)CCCC2)c1nc2c(F)cccc2s1`?
Cycloheximide cs: 16.7; Shiga inhibitor: 23.9; TbPYK inhibitor: inactive; RE007 growth inh: inactive; LmPK inhibitor: inactive; FBPA Giardia inh: inconclusive

Results for Cc1occc1C(=O)NCCCCc1ccccc1 ?
Cycloheximide cs: 23.4; Shiga inhibitor: 54.8; TbPYK inhibitor: inactive; RE007 growth inh: inconclusive; LmPK inhibitor: inactive; FBPA Giardia inh: inactive

How did CCCn1c(-c2ccc(F)cc2)nc2c(NC(C)CN(C)C)nc(C)nc21 (stereo unspecified) do in these assays?
FBPA Giardia inh: inactive

What do the screens show for `Cc1cn(C2CC3OCC(NC(=O)C4CCCN4C(=O)OC(C)(C)C)C3O2)c(=O)[nH]c1=O` (stereo unspecified)?
Cycloheximide cs: inactive; Shiga inhibitor: inactive; FBPA Giardia inh: inactive

What do the screens show for `Nc1c(C(=O)NC2CC2)sc2nc3c(c(-c4ccco4)c12)CC/C3=C/c1ccco1`?
Cycloheximide cs: inactive; Shiga inhibitor: inactive; TbPYK inhibitor: inactive; RE007 growth inh: inactive; LmPK inhibitor: inactive; FBPA Giardia inh: 5.6µM

Results for CC(=O)Nc1ccc(-c2nnc(SCC(=O)Nc3ccc4c(c3)oc3ccccc34)n2C)cc1 ?
Cycloheximide cs: 16; Shiga inhibitor: inactive; TbPYK inhibitor: inactive; RE007 growth inh: inactive; LmPK inhibitor: inactive; FBPA Giardia inh: inactive

How did CCNC(=O)N1c2ccc(OC)cc2C(C)=CC1(C)C do in these assays?
Cycloheximide cs: inactive; Shiga inhibitor: inactive; TbPYK inhibitor: inactive; RE007 growth inh: inactive; LmPK inhibitor: inactive; FBPA Giardia inh: inconclusive

How did Cc1ccc(Cn2c(CN3CCN(c4cccc(Cl)c4)CC3)nc3c2c(=O)n(C)c(=O)n3C)cc1 do in these assays?
TbPYK inhibitor: inactive

How did CC(=O)Nc1cccc(NC(=O)c2oc3ccccc3c2C)c1 do in these assays?
Cycloheximide cs: 48.3; Shiga inhibitor: 99.6; LmPK inhibitor: inactive; FBPA Giardia inh: inactive
